The supplement of paper PMC11417369
± gives the standard deviation of the averaged measurements. Over roughly 25,000 sequences, “ln(normalized median fluorescence intensity)” has its median near 8.9; the highest 2% begin near 10. The list comes from a sample in which the highest values are over-represented; it also holds similar and randomly drawn sequences.

tested on: PfAP2-LT AP2 domain (GST-tagged); assay: gcPBM binding intensity (ln(normalized median fluorescence intensity)); higher = stronger DNA binding
Procedure, shortened: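 Using an Agilent 4 × 180k array, primer-extended double-stranded 36-bp intergenic genomic probes and negative controls were exposed for 1 h to GST-fused P. falciparum DNA-binding domains expressed in E. coli. Binding was carried out in 1× PBS with 1% milk, 0.2 mg/ml BSA, 0.5% salmon testes DNA and 0.03% Triton X-100, and protein was detected with Alexa488 anti-GST antibody and a 488 nm scan. Binding intensity is the highest Masliner-normalised natural-log median intensity across replicate spots of either probe orientation.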

| Sequence | gcPBM binding intensity (ln) |
| --- | --- |
| ATATATATATATATATGTACATATAATTTTTTTTTT [XGTACX_site6948] | 9.56 ± 0.16 |
| TATACGCATATATAAACACACAAAAAAAAAAAAAAA [CACACA_site2026] | 8.86 ± 0.48 |
| AAATGGAAAAGGTGTACACAAAAAAAAGGGAAAAGC [CACACA_site5331] | 9.37 ± 0.5 |
| AAAATTTAATATAATGCACACATAAAAAAAAAATCA [CACACA_site7882] | 8.87 ± 0.42 |
| CATATATACGCATACACACACACACCCACACCCACA [CACACA_site1725] | 10.16 ± 0.05 |
| TATAAAATAAATAACAAAAAAAATAAAATAAAAATA [TGCATGCA_negctrl_site297] | 8.6 ± 0.7 |
| CACATACAGATATATACACACAAATATAAATACACA [CACACA_site6512] | 9.52 ± 0.4 |
| AACTATTACTTTCTTTCACACATTTTTTTTTTTTTT [CACACA_site5355] | 8.94 ± 0.59 |
| TATTCCCCCCAACACACACACACACCGACATACCAC [CACACA_site8723] | 10.8 ± 0.26 |
| TATTTTTTTTGATATTGTACTTTTTTATTATTTTTT [XGTACX_site566] | 8.76 ± 0.51 |
| TAGAAACCATAAAAATGTACTTAAAAATAGACAATT [XGTACX_site5007] | 8.78 ± 0.5 |
| AATAATAAATATATATATATATATATATATATATTT [CACACA_negctrl_site786] | 9.04 ± 0.21 |
| AAAATATAGTAACACATACACACATATATATTTATA [CACACA_site2504] | 9.19 ± 0.38 |
| CACGCGCACCAACACACACACACACCCATATATATA [CACACA_site2204] | 10.3 ± 0.4 |
| TATATATATAGACACACACACATATAAATAAATAAA [CACACA_site444] | 9.56 ± 0.34 |
| TATAAGTGCCGTTATACACACGTTATATAAATATTA [CACACA_site4401] | 8.81 ± 0.4 |
| TGATAATAAGCATACACACACACACTAGAAAAAAAA [CACACA_site4558] | 10.1 ± 0.38 |
| ATTTTAGAATAAATTTTTTACATTAAAAAACTATTT [CACACA_negctrl_site1414] | 8.21 ± 0.54 |
| TACACATACACATACACACGCATAGAAACATACGAA [CACACA_site2137] | 9.48 ± 0.33 |
| ATAAAAAAAAGAAAAACACACACATATATATATATA [CACACA_site8243] | 9.77 ± 0.27 |
| TTTAACGTTGAATATACACACATATATATATATATA [CACACA_site3698] | 9.55 ± 0.042 |
| AATATATATATATATATATATTTTTGTTAGAATATG [XGTACX_negctrl_site58] | 8.95 ± 0.32 |
| ATACAACATATATATACACACATATAATAATAATAA [CACACA_site3367] | 9.26 ± 0.38 |

| Sequence | gcPBM binding intensity (ln) |
| --- | --- |
| TTTTTTCAATAAATAATCGTATATTGAATAATAATA [CACACA_negctrl_site822] | 8.07 ± 0.37 |
| CACGCGCACGAACACACACACACACGCATATAAATA [CACACA_site7103] | 9.86 ± 0.33 |
| AATACCCATATCTTCACACATACATAATAAATTATA [CACACA_site5367] | 8.81 ± 0.36 |
| TATTTTTCCATATGCACACACACCGTATCTAGAATA [CACACA_site6654] | 9.47 ± 0.37 |
| AGAAAAAAAAAAAAAAAACACACGGTACATTCAAAG [CACACA_site2] | 8.84 ± 0.43 |
| TTCAAAGGGAAATTAACACACACATATATATATATA [CACACA_site8777] | 9.71 ± 0.2 |
| AAATTGTCAAAACACGCACACACATATACATAATAA [CACACA_site1743] | 9.62 ± 0.36 |
| CCAACATGCCCACGCACACACAAAAAAAGCATGCAT [CACACA_site4217] | 9.51 ± 0.4 |
| CATACACCCATACATACACACATACATACACCCATA [CACACA_site5124] | 9.56 ± 0.31 |
| CTTATATATACATATACACACACACCCATATATATA [CACACA_site8705] | 9.59 ± 0.13 |
| ATAAAAATATAATTGAGTACATATGAATAGTCCTAT [XGTACX_site6281] | 8.65 ± 0.42 |
| CACCCCCACAGACACACACACACACCCATATATATA [CACACA_site364] | 10.45 ± 0.042 |
| AAAAAAAACGGACACACACACATACAAAATATATAT [CACACA_site4910] | 9.99 ± 0.28 |
| ACATCAAGCGGACACACACACACACCGACAGACACA [CACACA_site4361] | 10.2 ± 0.33 |
| AAAAAATATTGAAGTACACACATTATGAACTTTTTT [CACACA_site1733] | 8.78 ± 0.42 |
| AAAAAAGATAATTATGCACACACACCCACCCACCCA [CACACA_site8825] | 10.085 ± 0.0071 |
| GTTGCCATCATTTGGCGTACAGTCAAAACCAAATCT [XGTACX_site1398] | 8.56 ± 0.37 |
| TAATTATGCCAACACACACACACACCCAACTAAAAA [CACACA_site8823] | 9.965 ± 0.092 |
| CACATACCCATACAAACACACATTATATATATATAT [CACACA_site4965] | 9.56 ± 0.33 |
| TTAAAAAAAAGACACACACACATACACATATTTATA [CACACA_site7535] | 9.94 ± 0.35 |
| GTAAGAAACGGACACACACACATATATATATATATA [CACACA_site4593] | 10.39 ± 0.05 |
| TTGTAAGAAAAACACACACACACATATATATATATA [CACACA_site795] | 10.1 ± 0.014 |
| TATATATAGAAACACACACACAAAAAAAAAAAAAAA [CACACA_site1506] | 9.15 ± 0.46 |

| Sequence | gcPBM binding intensity (ln) |
| --- | --- |
| AAATAAATAAATAAATAAACAAATATGTATAAATGG [XGTACX_negctrl_site153] | 8.85 ± 0.51 |
| TACACAAGGGGAAAAATATATATATATATATATATA [TGCATGCA_negctrl_site217] | 9.88 ± 0.028 |
| ATAAAACAAAAACACACACACATACACAAAAAAAAA [CACACA_site3848] | 10.1 ± 0.3 |
| AAAAAATCAAAACACACACACACACTAGAAAAAAAA [CACACA_site4909] | 10.1 ± 0.49 |
| ATTCTATTATAATACACACCCAAATATTAAAAAGAT [CACACA_site2960] | 8.99 ± 0.4 |
| AAAATACACAGACACACACACATATAAATAAATATT [CACACA_site7871] | 9.79 ± 0.19 |
| GAATATTAAACAAACACACACACATATATTTATATA [CACACA_site7563] | 9.73 ± 0.27 |
| TATTTTAAAAAAAAAAGTACACATAATATATATAAC [XGTACX_site5416] | 8.57 ± 0.57 |
| AAAAAAAGGTAAAATTGTACATACGCACAAAAATAT [XGTACX_site2887] | 9 ± 0.51 |
| GTACATATATACATTACACACGGTTTGATTTAAAAA [CACACA_site3379] | 8.98 ± 0.41 |
| TTAAAAAATCACAACACACACACACCCAAAAAAAAA [CACACA_site1445] | 9.77 ± 0.26 |
| GTATAATTTTCGTATTCACACAAGAATATACTACAT [CACACA_site4877] | 8.91 ± 0.45 |
| ATTATAGACACGCGCACACACAACAAAAAAAAAAAA [CACACA_site9180] | 9.73 ± 0.61 |
| CCATAAAAAGGATACACACACACACCCACATATATA [CACACA_site903] | 10.1 ± 0.32 |
| AAAAAAAAAAAACACACACACACATACACATACATA [CACACA_site2858] | 10.1 ± 0.22 |
| TGCAAGGAACAACACACACACACATAAATGTATATA [CACACA_site8149] | 10.2 ± 0.36 |
| ATAAATATTAAAAGTACACACAGATACACTAATTAT [CACACA_site1808] | 9.16 ± 0.36 |
| TAAAACATAAGAGACACACACACATATATATATATA [CACACA_site3643] | 10.1 ± 0.16 |
| CATATTATATTTTCATGTACACATAACATATTTATA [XGTACX_site4787] | 8.76 ± 0.42 |
| TATTTGTAAATCGATACACACATATAGATTAATATA [CACACA_site6237] | 8.88 ± 0.35 |
| TAAGTTTGTCAATCAACACACACCTATTTATTATAT [CACACA_site3919] | 9.11 ± 0.35 |
| ACACATATATATATATATATATATATATATATATAT [CACACA_negctrl_site1766] | 9.935 ± 0.035 |
| AAATAACACATATATACACACATATAAATATAATAT [CACACA_site2692] | 9.29 ± 0.34 |

| Sequence | gcPBM binding intensity (ln) |
| --- | --- |
| TATATATATATATATATATATATATATATATGTTGT [TGCATGCA_negctrl_site24] | 10.24 ± 0.085 |
| CAAACACCCAAACACACACACACATACATACATACA [CACACA_site8044] | 9.98 ± 0.15 |
| AAAAAAAAAAAAGAAACACACATATATATATATATA [CACACA_site140] | 9.9 ± 0.071 |
| AAAAAAAAAATATACACACACACATACACATAAATA [CACACA_site3808] | 9.92 ± 0.21 |
| ATTATGGATACATAAACACACATATATATAAAAAAA [CACACA_site4303] | 9.04 ± 0.43 |
| CACAAACAAAAACACACACACACACCGACAAAAATG [CACACA_site5362] | 10.24 ± 0.092 |
| AATGAAATAAATAAGGGTACACATAAATATATATAT [XGTACX_site7006] | 9.04 ± 0.43 |
| TGAATAAATATATATACACACATATATGTATATATT [CACACA_site1642] | 8.95 ± 0.37 |
| CCTTTTTTATTTACAACACACGTAAAGGTTCAAATA [CACACA_site1741] | 8.68 ± 0.42 |
| TTTTTTATATATGTGTGTGTGTGTGTGTCAAGTTTA [GTGCAC_negctrl_site460] | 10.3 ± 0.24 |
| ATGATTTATTATTATACACACAAAAAAAAAAAAGGA [CACACA_site264] | 8.84 ± 0.42 |
| AAAAAAATTAATATGTCAGCACATATATACATACAT [GTGCAC_negctrl_site110] | 8.88 ± 0.41 |
| GGAATAATATAAAACACACACATAAATATAAATATA [CACACA_site3376] | 9.45 ± 0.35 |
| TTTATTAATGGACACACACACACACCCAAAATAAAA [CACACA_site4294] | 10 ± 0.13 |
| TGAACATGTTAAAATAAACACACAGCTAAGGTTTTT [CACACA_site7934] | 8.94 ± 0.4 |
| TAAGTATAAATATTTACACACATTTGTTTTTTTTTA [CACACA_site7731] | 8.78 ± 0.4 |
| AAGGATATAACATACACACACACACCGATATATATA [CACACA_site6136] | 10 ± 0.29 |
| ATAAAGATAATATATGCACACATATAAATATATAAA [CACACA_site9153] | 9.09 ± 0.43 |
| TACAATCTTTCATTATGTACTTAACATTTTTTCTGT [XGTACX_site8752] | 8.85 ± 0.52 |
| AAAAATTAAAAGAAAATACACACCTGTGGGTGCTTA [CACACA_site1988] | 8.54 ± 0.47 |
